# Compounds with a hit are over-represented: about 19% of the library has one in this group of screens.
# HT1080 IDH1KD tx – kills HT-1080 cells with IDH1 knockdown. HT-1080 IDH1 knockdown viability, ATP luminescence, 48 h. Potency, µM (doses to about 46.1 µM), inactives show at the highest dose activity, negative = toxicity, most hits filed as cytotoxic. 360,000 compounds, 2% hits. AID 686971;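 also: potency is read from the fitted curve at half-maximal effect; 0% = DMSO wells and -100% = cell-free medium wells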
#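 HT-1080-IDH1KD cells (IDH1 knocked down), 750/well in RPMI with 5% FBS, treated with compound 48 h at 37 degrees C. Viability by CellTiter-Glo luminescence, normalised to DMSO and no-cell wells; concentration-response curves classed.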
# IL1B secr inh – inhibitors of inflammasome signaling (IL-1 beta secretion). THP-1 LPS/ATP IL-1B secretion, AlphaLISA, 16 h; stronger effect = lower value. activity change, % at 57.5 µM. 360,000 compounds, 4.7% hits; in the data active = activity change below about -50%; inconclusive = mostly about -30% to -49%
#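 THP-1 cells pretreated 1 hr with compounds (up to 57.5 uM final), then stimulated with LPS (250 ng/mL final) plus ATP (1.25 mM final); secreted IL-1B measured by AlphaLISA after 16 hr, decreased signal indicating inhibition.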
# HT1080NT lethal – kills 2HG-producing HT-1080-NT fibrosarcoma cells; AID 686970; Potency, µM (series often up to 46.1 µM), without a hit: at the top dose activity, negative = less viability, actives largely listed as cytotoxic; HT-1080-NT fibrosarcoma viability, CellTiter-Glo ATP luminescence, 48 h; 360,000 compounds, 1.6% hits;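 also: NT is the 2HG producing partner of a matched IDH1 knockdown line; potency is read from the fitted curve at half-maximal effect; 0% = DMSO-treated cells and -100% = media-only wells without cells; nearly all actives have a fitted effect of over 55% in size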
#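 HT-1080-NT fibrosarcoma cells (2HG-overproducing), 750 cells/well in RPMI with 5% FBS, dosed after 2 h and incubated 48 h at 37C. CellTiter-Glo luminescence normalized to DMSO and no-cell wells; concentration-response curves fitted and classed.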
# TDP1 cell noCPT – qHTS for Inhibitors of human tyrosyl-DNA phosphodiesterase 1 (TDP1): qHTS in cells in absence of CPT. DT40 Tdp1-/- hTDP1 cells, no CPT, ATP luminescence, 48 h. Potency, µM (top dose mostly 46.2 µM), for inactives: top-dose activity change, negative = growth inhibition, actives largely listed as inhibitors. 420,000 compounds, 15% hits; also: potency is read from the fitted curve at half-maximal effect; nearly all actives have a fitted effect of over 55% in size
#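 A cellular qHTS used chicken DT40 cells lacking endogenous Tdp1 but carrying stably transfected human TDP1. Compounds were applied without camptothecin, and cell growth kinetics were judged by ATP-dependent luminescence after ≥48 hr.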
# TDP1 cell CPT – growth inhibition of DT40 Tdp1-/-;hTDP1 cells with camptothecin (screen for TDP1 inhibitors) | chicken DT40 Tdp1-/-;hTDP1 cells + 20 nM CPT, ATP luminescence, 48 h | Potency, µM (series often up to 46.2 µM), without a hit: at the highest dose activity change, negative = growth inhibition, most hits filed as inhibitors | 420,000 compounds, 12% hits | AID 686979; also: potency is read from the fitted curve at half-maximal effect; nearly all actives have a fitted effect of over 55% in size
#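 Cell growth measured by CellTiter-Glo luminescence after a minimum 48 h, 37 C compound exposure with 20 nM CPT in Tdp1-knockout DT40 cells stably expressing hTDP1, seeded 400/well; qHTS titration format.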
# * marks the source's active call; other numbers are inactive results; ? = inconclusive; . = not tested or not shown. Unless noted, calls follow the shape of the dose curve; as a rule, active = well fitted curve in the direction sought with a large enough effect; inconclusive = small, poorly fitted or top-dose-only effect, or another doubt; inactive = no such curve, though single readings can be large; an effect the other way counts as inactive or inconclusive. Unless noted, % is scaled to controls: 0 for no effect and ±100 for the full control effect.
SMILES,HT1080 IDH1KD tx,IL1B secr inh,HT1080NT lethal,TDP1 cell noCPT,TDP1 cell CPT
COc1ccc(CC2S/C(=N/N=C/c3ccccc3O)NC2=O)cc1 (configuration not stated),-16%,50,-15%,0.92µM*,3.3µM*
CC(=O)Nc1ccc(Nc2nnc(-c3ccc(C)c(S(=O)(=O)NCC4CCCO4)c3)c3ccccc23)cc1 (configuration not stated),-2%,-10,-4%,3%,-3%
Cc1ccc(C)c(CN2C(=O)c3ccccc3S(=O)(=O)c3ccc(C(=O)N4CCc5ccccc54)cc32)c1,.,.,.,5.8µM*,5.8µM*
CCN(CC)c1ccc(/C=N/NC(=O)c2c(-c3ccccc3)noc2C)cc1,-4%,29,-22%,?,-25%
CCCOc1ccc2oc(=O)c3c(c2c1)CCCN3C(=O)CN1CCCC(C(=O)OCC)C1 (configuration not stated),-7%,10,-4%,23µM*,?
CN(C)S(=O)(=O)c1cccc(C(=O)N=C2N=C3C=CC(Cl)=CN3Cc3ccccc32)c1,7%,18,8%,16µM*,?
Cc1csc(NC(=O)CSc2nnc(Cn3c(=O)sc4ccccc43)n2-c2ccccc2)n1,-7%,?,-2%,-100%,7.3µM*
O=C(O)CNC(=O)c1ccc(NS(=O)(=O)c2ccc3ccccc3c2)cc1,0%,8,18%,-16%,0%
CCCc1cc(=O)n2nc(N3CCC(C(=O)N4CCN(c5ccc(OC)cc5)CC4)CC3)sc2n1,13µM*,17,?,5.8µM*,2.6µM*
CCC(C(=O)NCc1ccc2c(c1)CCN2C(=O)c1ccc(F)cc1)c1ccccc1 (configuration not stated),.,.,.,1%,4%
COC(=O)[C@]1(C)N[C@H](c2ccc(-c3ccccc3)cc2)[C@@H]2C(=O)N(C)C(=O)[C@@H]21,14%,-2,14%,?,?
CC(Cc1ccccc1)NC(=O)c1ccc([N+](=O)[O-])cc1 (configuration not stated),19%,-13,7%,-23%,?
CCC1=C(OC(=O)N(CC)CC)N2C(=O)OC(=NCCc3c[nH]c4ccccc34)[C@]2(C)[C@H]2C1=CC[C@H]1C(=O)N(CC(=O)OC)C(=O)[C@H]12,4%,-8,2%,?,-25%
Cc1cccc(N2CCN(C(=O)c3ccc4c(c3)CCN4S(C)(=O)=O)CC2)c1C,0%,-51*,0%,?,13µM*
COc1ccc(CNc2ccnc(-c3ccc(N(C)C)cc3)n2)c(OC)c1,.,.,.,?,26µM*
Cn1nnnc1SCCCNCc1cccc(OCc2ccccc2Cl)c1,.,.,.,16µM*,18µM*
O=C(COC(=O)c1cc(Br)ccc1O)Nc1cccnc1Cl,7%,1,4%,1%,-4%
CCc1ccc(OCC(O)CN2CCN(c3ccc(OC)cc3)CC2)cc1 (configuration not stated),5%,7,-1%,-25%,?
Cc1ccc(OCCN2CCN(c3ncnc4sc(C)c(C)c34)CC2)cc1,-26%,?,-21%,3.7µM*,3.7µM*
Cc1cc(C)cc(NC(=O)N2CCc3ccccc3C2)c1,4%,?,-6%,-9%,-16%
O=C(N/N=C/c1cn(-c2ccccc2)nc1-c1cc2ccccc2o1)c1ccncc1,?,?,?,18µM*,26µM*
CCOc1ccc(Cl)cc1-c1cc(C(=O)NC(C)C)[nH]n1,-6%,19,5%,?,?
Cc1ccc(S[C@@H](CCN2CC[C@H](C)CCC2=O)c2ccccc2)cc1,-1%,?,-8%,16µM*,?
